PubChem BioAssay AID504832 (National Center for Advancing Translational Sciences (NCATS), 2011)
Hit rate of the full screen: of about 310,000 compounds, about 18,000 (5.8%) were called active. Not shown: some 22% with an inconclusive outcome. Only a selection was taken, and actives are over-represented in it overall. Values without a mark were called inactive. Calls follow the shape of the dose curve; as a rule, active = well fitted inhibition curve with a large enough effect; inconclusive = small, poorly fitted or top-dose-only effect, or another doubt; inactive = no such curve, though single readings can be large or run the other way.

Assay: Primary qHTS for delayed death inhibitors of the malarial parasite plastid, 48 hour incubation
Settings: P. falciparum luciferase growth in erythrocytes; series mostly up to 28.7 µM; activity change, negative = inhibition: at the top concentration
How it was run: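 Here the parasites carry a stable luciferase gene and grow inside erythrocytes in Albumax-based RPMI medium with compound for one erythrocytic cycle. Activity is scored as loss of luminescent signal.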
% is scaled to controls: 0 for no effect and ±100 for the full control effect; potency is read from the fitted curve at half-maximal effect.

| SMILES | activity change, negative = inhibition | Potency |
| --- | --- | --- |
| COc1ccc(C2/C(=C(/O)c3ccc4c(c3)CC(C)O4)C(=O)C(=O)N2Cc2ccncc2)cc1 (stereo not given) | 25.6% | – |
| CC(CN1CCCCC1)c1ccccc1 (stereo not given) | 6.05% | – |
| COc1cccc(NC(=O)N2CCCC2C(=O)NC2CCCCC2)c1 (stereo not given) | 20.5% | – |
| Cc1ccc2nc(C)c3c(c2c1)N(c1ccccc1)CC3 | – | 5.86 µM (active) |
| CCOC(=O)C1=C(C)NC(=S)NC1c1cccs1 (stereo not given) | 1.1% | – |
| O=C(O)c1c(NC(=O)N2CCCC2)sc2c1CCCC2 | 0.211% [at 0.00184 µM] | – |
| Cc1ccc(S(=O)(=O)CC(=O)Nc2sc(C)c(C)c2C(N)=O)cc1 | 1.71% | – |
| COc1ccc(C(CCN(Cc2ccc(OC)c(OC)c2)C(=O)CCl)c2ccccc2)cc1 (stereo not given) | – | 2.94 µM (active) |
| O=C(Cc1ncc(C(F)(F)F)cc1Cl)Nc1cccc(Br)c1 | 24% | – |
| S=C(NCc1ccc(Cl)cc1)NC1CCCCC1 | -41.2% | – |
| Cc1cc(NS(=O)(=O)c2ccc(NC(=O)C(C)Oc3cccc(C)c3C)cc2)nc(C)n1 (stereo not given) | 10.4% | – |
| CCN(CC)CCCN=Cc1c(O)n(-c2ccc(C)cc2)c(=O)c2ccccc12 | -11.5% | – |
| O=C(NCc1ccncc1)NC12CC3CC(CC(C3)C1)C2 | 20.8% | – |
| Clc1ccc(C2=CSC3=Nc4cccc5cccc(c45)N23)cc1 | – | 1.85 µM (active) |
| COc1ccc(-n2nc(C(=O)NCC(=O)N3CCC(C(N)=O)CC3)c3ccccc3c2=O)cc1OC | 44% | – |
| COc1ccc(/C=C/C(=O)NC(=S)N2CCCC(C(N)=O)C2)cc1 (stereo not given) | -18.6% | – |
| COc1ccc(NC(=O)c2cc([N+](=O)[O-])ccc2NC(=O)CNC2CCCCC2C)c(OC)c1 (stereo not given) | – | 6.57 µM (active) |
| CN(CC(=O)Nc1c(Cl)cccc1Cl)C(=O)CNC(=O)C1CCCCC1 | -2.61% | – |
| CCOC(=O)N1CCN(C(=O)C(=O)Nc2sc3c(c2C#N)CC(C)(C)OC3)CC1 | 16% | – |
| NC(N)=N/N=C/c1ccc(OCc2ccc(Cl)cc2Cl)cc1 | – | 9.28 µM (active) |
| COc1ccccc1N1CCN(/N=C/c2ccc(O)cc2O)CC1 | 109% | – |
| CCOC(=O)N1CCN(C(=O)c2cn(C)c3ccc(S(=O)(=O)N4CCCC4)cc3c2=O)CC1 | 13.4% | – |
| CCc1cc(C(N)=O)c(NC(=O)c2ccc(OC)cc2)s1 | 64.5% | – |
| O=C(/C=C/c1ccc(Cl)cc1Cl)NCc1ccco1 | – | 11.7 µM (active) |
| Cc1ccccc1NC(=O)Cn1cc(C(=O)C2CC2)c2ccccc21 | -28.8% | – |
| Cc1cc(C)c2nc(N3CCC(C(=O)NCCN4CCOCC4)CC3)sc2c1 | 11.7% | – |
| CCc1ccc(OCC2c3cc(OC)c(OC)cc3CCN2C(C)=O)cc1 (stereo not given) | -21% | – |

| SMILES | activity change, negative = inhibition | Potency |
| --- | --- | --- |
| O=C(CCc1ccccc1)Nc1ccnn1C1CCN(Cc2ccc(OCCO)cc2)CC1 | -12.5% | – |
| O=C(Nc1ccccc1N1CCOCC1)c1ccc(OCc2cscn2)cc1 | -12.9% | – |
| O=C1CCC(C(=O)N2CCCCO2)CN1Cc1cccc(C(F)(F)F)c1 (stereo not given) | 18.2% | – |
| Fc1ccccc1Cn1cnc(NC(=S)NCCc2ccccc2)n1 | 5.06% | – |
| NC(N)=N/N=C/c1ccc(Cl)c([N+](=O)[O-])c1 | – | 1.47 µM (active) |
| CC(C)C(=O)NC(=S)Nc1ccccc1F | 42.1% | – |
| O=Cc1cn(Cc2ccc(F)cc2Cl)c2ccccc12 | -3.11% | – |
| CC(=O)c1cc(-c2ccccc2)n(CC(=O)NC2CCCCC2)c1C | -4.84% | – |
| CSc1ncc(C(=O)Nc2ccc(C)cc2C)c(C)n1 | -3.49% | – |
| Cc1cccc(NC(=O)NC2(C)CCS(=O)(=O)C2)c1 (stereo not given) | 3.57% | – |
| CCC(c1nnnn1Cc1ccco1)N(CCc1ccccc1)Cc1cc2cccc(C)c2[nH]c1=O (stereo not given) | – | 11.7 µM (active) |
| CCCOC1CCCN(C(=O)c2cc(COc3cncc(Cl)c3)on2)C1 (stereo not given) | 0% | – |
| Cc1ccc(C)c(-c2nnc(NC(=O)CS(=O)(=O)c3ccccc3)o2)c1 | – | 13.1 µM (active) |
| O=C(COC(=O)Cc1ccccc1F)NCCc1ccccc1 | 1.67% | – |
| O=C(CCNS(=O)(=O)c1ccccc1C(F)(F)F)Nc1ccncc1 | -7.69% | – |
| Cc1ccc(/C=N/NC(=O)c2cc3ccccc3cc2O)o1 | – | 0.586 µM (active) |
| CCOc1ccc(NC(=O)NNC(=O)c2ccc(Cl)cc2Cl)cc1 | 8.64% | – |
| COc1ccc(CNC(=O)C2CCN(C(=O)c3ccco3)CC2)cc1 | 0.712% | – |
| Cc1ccccc1NC(=O)N1CCCC1C(=O)NCc1ccccc1 (stereo not given) | 5.92% | – |
| C/C(N)=C(/C#N)C(=O)COC(=O)C1=NN(c2ccccc2)C(=O)CC1 | 27.2% | – |
| CC(=O)Oc1ccc(N(C(C)=O)S(=O)(=O)c2ccc3ccccc3c2)cc1Br | -12.8% | – |
| COc1ccccc1NC(=S)NC(=O)C(C)C | -16.3% | – |
| C=C1c2c(Cl)ccc(O)c2C(O)=C2C(=O)[C@]3(O)C(O)=C(C(N)=O)C(=O)[C@@H](N(C)C)[C@@H]3[C@@H](O)C12 (stereo not given in full) | – | 2.33 µM (active) |
| CCN(CC)CCOC(=O)c1ccc(NC(=O)CNC(=O)c2ccccc2)cc1 | 20.2% | – |
| O=C(N/N=C/c1sc(N2CCCCC2)nc1-c1cccs1)c1cccnc1 | – | 3.29 µM (active) |
| Cc1ccc(C(=O)N/C(=C\c2cn(S(=O)(=O)N(C)C)c3ccccc23)C(=O)N2CCCC2)cc1 | – | 10.4 µM (active) |
| COC(=O)c1ccc(OCC(O)CN(CCO)CC(O)Cn2ccc3ccccc32)cc1 (stereo not given) | -28% | – |

| SMILES | activity change, negative = inhibition | Potency |
| --- | --- | --- |
| COc1ccc(/C=N/OCc2ccccc2C#N)c(OC)c1 | 49.3% | – |
| O=C(NC1CCCCC1)n1c(=O)oc2cc(S(=O)(=O)N3CCCCC3)ccc21 | 47.3% | – |
| c1ccc(-c2nnc(N3CCOCC3)c3ccccc23)cc1 | 75.3% | – |
| CCOc1ccccc1OCC(=O)Nc1ccccc1C(=O)NC1CC1 | 35.1% | – |
| N/C(=N/O)c1cccn1Cc1ccccc1[N+](=O)[O-] | 47.8% | – |
| Cc1nnc(SCC(=O)Nc2ccc(S(=O)(=O)Nc3ccc(Cl)nn3)cc2)s1 | 19.4% | – |
| COc1ccc(/C=C/C(=O)Nc2cccnc2)cc1OC | 41% | – |
| Nc1c(C(=O)Nc2ccc3c(c2)OCCO3)nnn1Cc1ccccc1 | -3.91% | – |
| CCCC(C(=O)OCCN(CC)CC)(c1ccccc1)c1ccccc1 | – | 6.01 µM (active) |
| CCOc1ccc(/C=N/NC(N)=S)cc1 | 53.1% | – |
| CN1CCN(C(=O)CCc2ncc(C(F)(F)F)cc2Cl)CC1 | -0.581% | – |
| Cc1ccc2c(c1)N(C(=O)CCC(=O)NCc1cccnc1)CCO2 | 8.95% | – |
| OCCN1CCN(c2nnc(-c3ccccc3)c3ccccc23)CC1 | -6.11% | – |
| CCCCn1c(SCC(=O)N2CCOCC2)nc2c1c(=O)n(C)c(=O)n2C | -6.82% | – |
| Cc1ccc(NC(=O)Cn2nnc(C(=O)NCc3ccco3)c2N)c(C)c1 | 18.9% | – |
| CN(C)CCCN(C(=O)c1ccc(S(=O)(=O)N2CCCc3ccccc32)cc1)c1nc2ccc(F)cc2s1 | – | 13.1 µM (active) |
| O=c1c([N+](=O)[O-])cccn1Cc1ccc(F)cc1Cl | – | 0.37 µM (active) |
| Cc1ccccc1NC(=O)C1CCN(C(=O)NC2CCCCC2)CC1 | – | inactive |
| O=C(Nc1ccccc1-c1nc2ccccc2[nH]c1=O)c1cccs1 | 14.3% | – |
| Cc1cccc(OCC(=O)NCCCNC(=O)c2ccccn2)c1 | -12% | – |
| COCCN1C(=O)N(c2ccc(Cl)cc2)C(=O)C1CC(=O)Nc1cc(OC)cc(OC)c1 (stereo not given) | -8.22% | – |
| O=C(C1CCC1)N1CCN(c2ccccc2)CC1 | -2.07% | – |
| CN1CCN(c2ccc(S(=O)(=O)Nc3ccccc3)cc2[N+](=O)[O-])CC1 | 3.28% | – |
| CCOc1ccc(OCc2ccc(C(=O)N(C)c3ccccc3)o2)cc1 | -38.3% | – |
| O=C(COC(=O)c1ccc(F)cc1)NCCCc1ccccc1 | 43.7% | – |
| COc1ccc(N2CCN(S(=O)(=O)c3cc(Br)cnc3N)CC2)cc1 | -0.159% | – |
| CN(Cc1ccccc1)C(=O)c1ccc(COc2ccccc2)cc1 | 21% | – |

| SMILES | activity change, negative = inhibition | Potency |
| --- | --- | --- |
| CCOc1ncccc1C(=O)OCC(=O)Nc1cccc(S(=O)(=O)N2CCCCCC2)c1 | 60% | – |
| Cc1ccc(CNC(=O)Cn2cnc(S(=O)(=O)N3CCCCC3)c2)o1 | 28.9% | – |
| Cc1cc(=O)oc2cc(OCC(=O)N3CCN(c4ccc(F)cc4)CC3)c(Cl)cc12 | -15.6% | – |
| C[C@]12CC[C@@H]3c4ccc(O)cc4C[C@@H](CCCCCCCCCS(=O)CCCC(F)(F)C(F)(F)F)C3[C@@H]1CC[C@@H]2O (stereo not given in full) | – | 9.53 µM (active) |
| CC(C)n1c(=O)[nH]c2cc(C(=O)Nc3ccccc3)ccc21 | 9.6% | – |
| Cc1ccc(C(=O)c2ccc(N3CCN(C)CC3)c([N+](=O)[O-])c2)cc1 | 1.89% | – |
| CSCCC(NC(=O)c1ccco1)C(=O)Nc1cc(C)ccn1 (stereo not given) | 105% | – |
| COc1ccc(Cc2nnc(NC(=O)c3ccc(OC)cc3OC)s2)cc1 | – | 1.65 µM (active) |
| CN1CCN(c2ccc(NC(=O)c3ccccc3)cc2)CC1 | -20.4% [at 0.00184 µM] | – |
| CCc1cc(C(=O)c2ccc(OC)cc2)c(NC(=O)CN2CCN(C)CC2)s1 | – | 5.22 µM (active) |
| COc1cc(OC)nc(N/N=C(\c2ccccc2)c2ccncc2)n1 | – | 14.7 µM (active) |
| Cc1cccc(C(=O)Nc2ccc(C(=O)N/N=C/c3cccc(C)n3)cc2)c1 | -16.6% | – |
| CCc1ccc(NC(=O)CN2CCC(C(=O)c3ccc(OC)cc3)CC2)cc1 | -21.6% | – |
| COc1ccc(Cn2c(=O)sc3ccccc32)cc1OC | 3.75% | – |
| Cc1cccc(NS(=O)(=O)c2ccc(C(=O)NCC(C)(C)N3CCOCC3)cc2)c1C | -8.66% | – |
| COc1ccc(C(C)=O)cc1COc1ccc(Cl)c(C)c1 | 51.1% | – |
| COc1cccc(CN(C)CC2CCCN(CCc3ccc(Cl)cc3)C2)c1OC (stereo not given) | – | 5.86 µM (active) |
| COCCN(CCOC)c1nc(N)c2c(N)nc3c(c2c1C#N)CC(=O)N3Cc1ccc(Cl)cc1 | – | 1.65 µM (active) |
| O=C(NCCS(=O)(=O)c1ccc(Br)cc1)c1ccccc1Cl | 93.2% | – |
| COc1ccc(CN2CCCC(C(=O)N3CCCCC3)C2)cc1 (stereo not given) | 40.7% | – |
| CCC(C)(NC(=O)c1ccccn1)C(=O)NC1CCCCC1 (stereo not given) | 19.9% | – |
| O=C(CN1C(=O)CC(c2ccccc2)S(=O)(=O)c2ccccc21)NC1CCCC1 (stereo not given) | -42% | – |
| CC1CCN(C(=O)c2ccccc2NC(=O)Cc2ccccc2)CC1 | 18% | – |
| COc1ccc(-c2cc3ncccc3cn2)cc1 | 142% | – |
